Screens (PubChem)
DRD3 antagonist – qHTS of D3 Dopamine Receptor Antagonist: qHTS. D(3) dopamine receptor (Homo sapiens), P35462. D3R cells, DiscoveRx beta-arrestin luminescence, antagonist mode; stronger effect = lower value. max response, negative = inhibition, %. 2.5% of 360,000 active. AID 652054, 2013; in the data active = max response below about -50%; inconclusive = no clear call, values can overlap the other calls
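Cells expressing the human receptor were seeded at 1500 cells/well, incubated overnight at 37 degrees C in 5% CO2, then exposed to library compounds with dopamine controls for 90 minutes at 37 degrees C before luminescent detection.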
B2AR arrestin – qHTS assay of beta-arrestin-biased ligands of beta2-adrenergic receptor. Beta-2 adrenergic receptor (Homo sapiens), P07550. AID 492947, 2010. Potency, µM (titrated, usually from 46.1 µM), actives largely listed as activators. 0.02% of 330,000 active. beta-arrestin recruitment to beta2AR, cell-based reporter; also: nearly all actives have a fitted effect of over 65% in size
Target sequence (P07550 whole entry, looked up): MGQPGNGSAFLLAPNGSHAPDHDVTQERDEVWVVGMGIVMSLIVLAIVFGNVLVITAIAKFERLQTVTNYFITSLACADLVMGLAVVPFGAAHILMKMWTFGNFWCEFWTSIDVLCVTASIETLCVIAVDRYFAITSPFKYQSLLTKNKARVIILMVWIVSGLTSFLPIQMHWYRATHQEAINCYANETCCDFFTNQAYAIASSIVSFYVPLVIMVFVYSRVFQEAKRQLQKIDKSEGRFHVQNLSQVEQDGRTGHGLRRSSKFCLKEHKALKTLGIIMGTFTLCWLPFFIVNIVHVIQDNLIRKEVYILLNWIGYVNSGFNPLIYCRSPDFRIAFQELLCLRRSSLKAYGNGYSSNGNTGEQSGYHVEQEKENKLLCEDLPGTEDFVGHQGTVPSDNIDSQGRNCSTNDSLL
DRD3 agonist – qHTS of D3 Dopamine Receptor Agonist: qHTS | AID 652048, 2013 | max activation, % | D3R DiscoveRx beta-arrestin cells, luminescence, 90 min | 0.58% of 410,000 active | D(3) dopamine receptor (Homo sapiens), P35462; in the data active = max activation above about 30%
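Agonist-mode cell screen: cells plated at 1500/well and incubated overnight at 37 °C, then exposed to library compounds for 90 min at 37 °C. Detection reagent was added for 30–60 min at room temperature, and luminescence was read.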
Integrin act MD – qHTS for Activators of Integrin-Mediated Alleviation for Muscular Dystrophy. alpha7betagal myoblasts, beta-gal FDG fluorescence, 48 h. Potency, µM (doses to about 38.3 µM), usual class: activators. 0.064% of 350,000 active. AID 624291, 2012; also: nearly all actives have a fitted effect of over 60% in size
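alpha7betagal+/- myoblasts (passage 13, 250/well) treated 48 h at 37C with compounds at 1:260 dilution of DMSO stock. Lysed, then beta-galactosidase activity read as FDG fluorescence (ex 480/em 540) after 30 min, with pre-read for autofluorescence.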
IDH1 R132H inh – qHTS for Inhibitors of mutant isocitrate dehydrogenase 1 (IDH1): qHTS | Isocitrate dehydrogenase [NADP] cytoplasmic (Homo sapiens), O75874 | 0.093% of 390,000 active | Potency, µM (series often up to 76.6 µM), usual class: inhibitors | IDH1-R132H enzyme, NADPH consumption, diaphorase/resazurin fluorescence; also: nearly all actives have a fitted effect of over 65% in size
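IDH1-R132H (0.5 ug/mL dispensed) in pH 7.5 Tris buffer was preincubated 30 min with compound, then given a substrate mix of 0.016 mM NADPH and 2 mM alpha-KG for 80 min at room temperature; remaining NADPH was read by diaphorase/resazurin fluorescence.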
Numbers stand for hits; - = inactive; ? = inconclusive; . = not tested or not shown; [ ] = another dose, or the depositor's remark. In the library only some 2.9% were active in any assay of this set; here they are far more common. Unless noted, calls follow the shape of the dose curve; as a rule, active = well fitted curve in the direction sought with a large enough effect; inconclusive = small, poorly fitted or top-dose-only effect, or another doubt; inactive = no such curve, though single readings can be large; an effect the other way counts as inactive or inconclusive.

SMILES	DRD3 antagonist	B2AR arrestin	DRD3 agonist	Integrin act MD	IDH1 R132H inh
CNC(=S)NC1CC2CCCC(C1)N2CC(C)C (stereo not drawn)	-	-	-	-	-
O=S1(=O)N(CCN2CC=C(c3c[nH]c4cc(F)ccc34)CC2)c2cccc3c2N1CCC3	-100.5	-	-	.	-
c1ccc(CCN2CCC(N3CCN(c4ccccc4)CC3)CC2)cc1	-	-	69	-[7.66 µM]	-
COc1ccccc1NC(=O)N(Cc1ccc2c(c1)OCO2)C1CCN(Cc2ccccc2)CC1	.	.	-	.	-
CCC(=O)O[C@](Cc1ccccc1)(c1ccccc1)[C@H](C)CN(C)C	.	.	55.4	.	.
COC(=O)C[C@]1(C(=O)OC)CN(C#N)N(c2ccc(Cl)cc2)C12c1ccccc1-c1ccccc12	-74.5	-	-	-	-
CCOc1ccccc1CN1C2CCC1CC(c1ccc(C)cc1)C2 (stereo not drawn)	-70.2	-	-	-	-
F/C(COc1ccc2c(c1)[nH]c1ccccc12)=C1/CN2CCC1CC2	.	.	-	.	.
CCCCCc1nc2ccccc2c(=O)n1-c1ccc(C)cc1	.	.	-	.	-
COC1CCC(OC2CC(C3(C)CCC4(CC(O)C(C)C(C(C)/C=C(\C)C(=O)C(C)CC(C)C(=O)O)O4)O3)OC3(OC(C4OC(O)(CO)C(C)CC4C)CC3C)C2C)OC1C (stereo not drawn)	-	.	71	?	-
CN1C2CCC1/C(=C/c1ccccn1)C(=O)/C2=C\c1ccccn1	-69.7	-	-	-	-
c1ccc2c(CN3CCOCC3)c[nH]c2c1	-	-	-	-	-
CC(=O)O/C(=C1\CC2C3CC=C4CC(OC(C)=O)CCC4(C)C3CCC2(C)C1=O)C(F)(F)F (stereo not drawn)	-70	.	-	-	-
CCN(CC)CCc1c[nH]c2ccccc12	.	.	-	.	.
O=C(COc1ccc2ccccc2c1)N1CCN(C2CCN(Cc3ccccc3)CC2)CC1	-	-	-	-	-
Oc1cccc[c]1[Hg][Cl]	.	.	-	.	.
CN1CCN(Cc2c(F)cccc2Cl)CC1	-	-	-	-	-
Cc1ccc2c(c1)c(C1=c3ccccc3=NC1=O)c(O)n2C	-80.1	-	-	-	-
O=C(O)c1cccc2c1NC(c1cccc([N+](=O)[O-])c1)C1CC(Sc3ccccc3[N+](=O)[O-])C(Cl)C21 (stereo not drawn)	-	-	-	-	29.3µM
CCc1ccc(CNCCc2c[nH]c3ccccc23)cc1	?	-	-	-	-
C[C@]12C=CC(=O)C=C1CC[C@@H]1[C@@H]2CC[C@]2(C)OC(=O)CC[C@@H]12	.	.	-	.	.
CCNC1(c2cccs2)CCCCC1=O (stereo not drawn)	.	.	-	.	.
O=c1n(Cl)c(=O)n(Cl)c(=O)n1Cl	.	.	-	.	.
COc1ccc(-c2nc3ccc(Br)cn3c2CC(=O)N2CCCC2)cc1OC	-52.0	.	-	.	.
COc1ccccc1N1CCN(C2CCN(C(=O)c3cccs3)CC2)CC1	-63	-	-	-	-
SMILES	DRD3 antagonist	B2AR arrestin	DRD3 agonist	Integrin act MD	IDH1 R132H inh
CC(C)N1CCN(Cc2ccccc2C(F)(F)F)CC1CCO (stereo not drawn)	-53.5	-	-	?	-
COc1cc(C[C@H](C)N)c(OC)cc1C	.	.	-	.	.
C=C1C(=O)OC2CC3(C)OC3CCC(C)=CC(OC(C)=O)C12 (stereo not drawn)	-51.9	.	-	-	-
Fc1ccccc1N1CCN(Cc2c(F)cccc2F)CC1	?	-	-	-[7.66 µM]	-
C=C(C)[C@@]12OC3(c4ccccc4)O[C@@H]1C1[C@@H]4O[C@]4(CO)[C@@H](O)[C@]4(O)C(=O)C(C)=C[C@H]4[C@@]1(O3)[C@H](C)[C@H]2OC(=O)/C=C/C=C/c1ccccc1 (stereo partly drawn)	-61.3	.	-	-	-
O=[N+]([O-])C(Br)(CO)CO	.	.	-	.	.
CN(C)C(=O)Oc1ccc(C(=O)c2ccccc2)cc1	-	-	-	-	-
O=c1[nH]c2ccccc2n1C1CCN(C(c2ccccc2OC(F)(F)F)c2nnnn2-c2ccc3c(c2)OCCO3)CC1 (stereo not drawn)	-	.	34.8	.	.
CCCN(CCC)c1c([N+](=O)[O-])cc(S(N)(=O)=O)cc1[N+](=O)[O-]	.	.	-	.	.
Cc1ccc(Cl)c(O)c1	.	.	-	.	.
CC1C(=O)C(C)C(c2ccc(Cl)cc2)NC1c1ccc(Cl)cc1 (stereo not drawn)	-60.6	.	-	-	-
C[C@]12CC[C@H]3[C@@H](CCC4=C(O)C(=O)CC[C@@H]43)[C@@H]1CC[C@@H]2OC(=O)CCC1CCCC1	.	.	-	.	.
COc1cc(C)cc(CN2CC=C(c3ccccc3)CC2)c1O	?	-	-	-	-
CCCN(CC#CCOc1ccc(OC)cc1)CCC	-52	-	-	-	-
Cn1c(=O)oc(=O)c2ccccc21	-	.	31.1	-	-
Cc1ccc(CN2C3CCCC2CC(NC(=S)NCc2ccccc2)C3)cc1 (stereo not drawn)	-94.3	-	-	-	-
CCN1CCN(c2ncnc3ccc(Br)cc23)CC1	-65.7	-	-	-	-
CN1CC(C(=O)c2ccc(Cl)cc2)C(c2ccc(N(C)C)cc2)C1 (stereo not drawn)	-	-	-	-	-
CCN(CC)CCNCC(=O)Nc1ccc(Cl)cc1C(=O)c1ccccc1	-55.6	-	-	-	-
CC(Cc1ccc2c(c1)OCO2)NO (stereo not drawn)	.	.	-	.	.
CC(=O)Nc1cc([As](=O)(O)O)ccc1O	-	-	-	.	-
BrCCc1ccccc1	-99	-	-	.	-
C[C@@H](CO)NC(=O)[C@@H]1C=C2c3cccc4[nH]cc(c34)C[C@H]2N(C)C1	.	.	38	.	.
COc1ccc(CN2CCCC(C(=O)c3cccc(Cl)c3)C2)cc1 (stereo not drawn)	-73	-	-	-	-
ClC1=C(Cl)[C@]2(Cl)[C@@H]3[C@H]4C[C@H]([C@@H]5O[C@H]45)[C@@H]3[C@@]1(Cl)C2(Cl)Cl	.	.	-	.	.
SMILES	DRD3 antagonist	B2AR arrestin	DRD3 agonist	Integrin act MD	IDH1 R132H inh
Fc1ccccc1N1CCN(Cc2ccc3c(c2)OCO3)CC1	?	-	-	-	-
COc1ccccc1N1CCN(CCc2c[nH]c3cc4c(cc23)OCO4)CC1	-79.2	.	-	-	-
COP(=S)(OC)Oc1cc(Cl)c(Cl)cc1Cl	.	.	-	.	.
CC(C)N1CC=C(c2c[nH]c3ccccc23)CC1	-58	-	-	-	-
c1ccc(CN2CCc3nc4ccccc4cc3C2)cc1	-	-	60	-	-
Clc1ccccc1N1CCN(Cc2ccc3c(c2)OCO3)CC1	-88	-	-	-	-
Cc1ccc2c(CN3CC=C(c4ccccc4)CC3)cc(=O)oc2c1C	-	-	40	-	-
Oc1cc[c]([Hg][Cl])cc1	.	.	-	.	.
CN(C)C1CCc2[nH]c3c(F)cc(F)cc3c2C1 (stereo not drawn)	-104.7	.	-	-	-
CCN1CCN(c2cc(N3CCCC3)c(F)cc2[N+](=O)[O-])CC1	-69	-	-	-	-
